How the values were obtained:
Test in all cases: PBM binding z-score (relative to random genomic background probes); higher = stronger binding; sequences stand for … in GC…GCGATTGACAGCGTAGAATGAAGG
[1] = test system: FXR:RXRa (NR concentration 270 nM, RXRa partner concentration 90 nM)
Method in brief: (§1)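 Regression normalization was applied to scanned fluorescence from custom Agilent 4×180K protein-binding microarrays. Before scanning, arrays were incubated 1 h with ligand-free nuclear receptor dimers, and binding was detected with antibodies against each partner (one per run). Binding z-scores use the random background probes as reference.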

[2] = test system: LXRa homodimer (NR concentration 270 nM)
Method in brief: as §1

[3] = test system: LXRb homodimer (NR concentration 270 nM)
Method in brief: as §1

[4] = test system: PPARg:RXRa (NR concentration 180 nM, RXRa partner concentration 90 nM)
Method in brief: as §1

[5] = test system: PPARg:RXRa 270nM:90nM, anti-RXR (NR concentration 270 nM, RXRa partner concentration 90 nM)
Method in brief: as §1

[6] = test system: PPARg:RXRa 30nM:10nM, anti-RXR (NR concentration 30 nM, RXRa partner concentration 10 nM)
Method in brief: as §1

[7] = test system: PPARg:RXRa 90nM:30nM, anti-RXR (NR concentration 90 nM, RXRa partner concentration 30 nM)
Method in brief: as §1

[8] = test system: PPARg:RXRa DBDmut IVT, anti-RXR (DBD mutation: RXRa K156A/R161A, NR concentration 270 nM, RXRa partner concentration 90 nM)
Method in brief: as §1

Row | Sequence | PBM binding z-score [1] | PBM binding z-score [2] | PBM binding z-score [3] | PBM binding z-score [4] | PBM binding z-score [5] | PBM binding z-score [6] | PBM binding z-score [7] | PBM binding z-score [8]
1 | ACTAGTTGGTCAGCTGAGGTCACACCCAATTCGG | 2.83 | 2.07 | 0.443 | 1.54 | 2.06 | 0.239 | 1.19 | 1.35
2 | TCTTGTAGATCAATAGAAGTTAAGAAAGTGCGCT | 0.718 | -0.154 | 0.0744 | -5.78e-05 | 1.83 | 3.04 | 2.6 | 1.85
3 | CGTCCAAGGTCATATGAGGTCAGTGAAGACAGAT | 7.7 | 6.17 | 2.22 | 4.87 | 5.72 | 2.34 | 4.36 | 3.46
4 | TAGCCTAGGTCATGGGCCAGTGTACCACGCGAAC | 4.82 | 0.0441 | -0.0634 | 4.13 | 3.87 | 1.39 | 2.66 | 1.74
5 | CGTCCAAGGTCATTGGAGGTCAGTGAAGACAGAT | 7.92 | 6.77 | 1.93 | 5.48 | 5.76 | 2.48 | 4.57 | 3.6
6 | CCTAGCAGGCCAATCTAGGTCACTCAAGGCTTGA | 1.46 | 0.192 | -0.859 | 2.1 | 2.47 | 0.115 | 1.49 | 5.08
7 | TCTAGTTGGTCACGGAGGTCACAAACGACGGGTA | 2.95 | 2.21 | 0.892 | 3.15 | 3.83 | 3.19 | 3.12 | 2.44
8 | CAAACTAGGTCACTAAAGGTCAAAGTCGAATGAC | 7.13 | 10.4 | 4.07 | 10.1 | 8.33 | 6.31 | 8.16 | 8.1
9 | CCTTACGGGTCACGAGGTTGTAGCACGACGAGCG | 6.87 | 0.0323 | -0.413 | 6.48 | 6.12 | 3.32 | 5.08 | 4
10 | TATACAAGGTCAAAGGCCAGAGTACGAATGTCGA | 7.51 | 6.08 | 4.21 | 8.52 | 7.39 | 5.48 | 7.66 | 2.91
11 | GCTAGTTGGTCAGTAAAAGGTGACACACCGGTCG | 0.000592 | -0.18 | -0.568 | 0.834 | 1.59 | -0.104 | 1.02 | 0.643
12 | AGAATGAGATTACCAAAGATCAGGGAAACGCTTG | -0.562 | -0.342 | -0.574 | 0.538 | -0.216 | -0.00239 | 0.0878 | -0.34
13 | GCTGCTAGTTCAACTGATGGTCAGCTAAAGCTCG | -0.0566 | -0.53 | -0.641 | -0.618 | -0.212 | -0.685 | -0.415 | -0.111
14 | TAGCCTAGGTCGTTCAGGGGCCAGTATAGAAAGC | 0.616 | -0.424 | 0.206 | -0.0601 | 0.17 | -0.575 | -0.218 | -0.258

From the supplement of paper PMC6555819
